This is a sample that favours compounds with a hit; in the whole collection about 1.8% have one here.
EBV gp42 block: Epstein-Barr virus gp42 inhibitors, primary screen, biochemical, uHTS, fluorescence polarization; Glycoprotein 42 (Epstein-Barr virus (strain AG876)), Q1HVG2; Fluorescence polarization binding assay, mP read-out; inhibition, % (tested at 21.74 µM); 220,000 tested, 0.42% active; AID 1085, 2008; in the data active means inhibition above about 50%
Target sequence (Q1HVG2 whole entry, looked up): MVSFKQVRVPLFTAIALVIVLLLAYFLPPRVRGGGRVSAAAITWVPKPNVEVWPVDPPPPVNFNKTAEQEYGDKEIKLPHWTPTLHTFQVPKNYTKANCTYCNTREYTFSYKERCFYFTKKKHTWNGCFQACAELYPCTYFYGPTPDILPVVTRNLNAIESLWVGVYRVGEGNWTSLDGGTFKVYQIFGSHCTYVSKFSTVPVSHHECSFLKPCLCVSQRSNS
PABP polyA inh: PABP poly(A) RNA binding inhibitors, primary screen, biochemical, fluorescence polarization, uHTS. Polyadenylate-binding protein 1 (Homo sapiens), P11940. calls only at 35 µM. 290,000 tested, 1% active;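 further: calls also rest on retests at 20 µM and on dose response follow-up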
eIF4H inh: human eIF4H binding inhibitors, primary screen, translation initiation inhibitor project, biochemical, uHTS, fluorescence polarization; Eukaryotic translation initiation factor 4H (Homo sapiens), Q15056; inhibition, % at 35 µM; eIF4H fluorescence polarization binding assay; 290,000 tested, 0.94% active;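 further: calls also rest on retests at 20 µM and on dose response follow-up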
MEX-5 binding: MEX-5 zinc finger RNA-binding disruptors – biochemical, C. elegans, fluorescence polarization, MLPCN library, primary screen; MEX-5/FITC-TCR2 RNA binding; active compounds read low; 300,000 tested, 0.38% active; Zinc finger protein mex-5 (Caenorhabditis elegans), Q9XUB2; activity score (negative = inhibition of binding), % at 10 µM; AID 1832, 2009;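 active means inhibition past about -25% in most replicates, and total fluorescence under double the plate's negative control median, limit read from the data; inconclusive means replicates evenly split on the limit, or fluorescence at least double controls; inactive means too little inhibition in most replicates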
MLLE-PAM2 inh: inhibitors of PABP1 MLLE–PAM2 peptide binding, primary screen, biochemical, fluorescence polarization, FITC-PAM2, GST-MLLE. Polyadenylate-binding protein 1 (Homo sapiens), P11940. inhibition, % at 20 µM. AID 588489, 2011. 360,000 tested, 0.36% active; in the data active means inhibition above about 35%, passing the limit was not always enough
Of the large screens only hits and unclear results are named; the others gave an inactive call. Unless noted, how the calls were made is not given here.

Oc1c(C=Nc2cccc3cccnc23)sc2ccccc12	PABP polyA inh active, eIF4H inh 125 (no result: MLLE-PAM2 inh)
COc1cc(-c2coc3c(C(=O)NCc4ccc(C(F)(F)F)cc4)cccc23)ccc1O	none (no result: EBV gp42 block, PABP polyA inh, eIF4H inh, MEX-5 binding)
Cc1c(N2C(=O)c3ccc4c5c(ccc(c35)C2=O)CC4)c(=O)n(-c2ccccc2)n1C	EBV gp42 block 79.2, PABP polyA inh active, eIF4H inh 92.8
CCCn1c(N)c(C(=S)NC(=O)C2CC2)c(=O)n(C)c1=O	MLLE-PAM2 inh 41 (no result: MEX-5 binding)
C[C@@H]1CN([C@H](C)CO)C(=O)c2cc(-c3ccc(C(=O)N(C)C)cc3)cnc2O[C@@H]1CN(C)C(=O)c1cccnc1	none (no result: EBV gp42 block, PABP polyA inh, eIF4H inh, MEX-5 binding)
NS(=O)(=O)c1ccc(NC(=S)NC(=O)c2ccc(-c3ccccc3)cc2)cc1	MLLE-PAM2 inh 43.3
N#Cc1c(-c2cccc(Cl)c2)[nH]c(=S)[nH]c1=O	MLLE-PAM2 inh 53
N#C/C(=C\c1c(N2CCC(C(N)=O)CC2)nc2ccccn2c1=O)C(=O)NCc1ccco1	PABP polyA inh active, eIF4H inh 62
COCCN(C(=O)CSc1ccc2c(c1)OCCO2)c1c(N)n(CC(C)C)c(=O)[nH]c1=O	MLLE-PAM2 inh 42 (no result: EBV gp42 block, PABP polyA inh, eIF4H inh, MEX-5 binding)
O=C(c1nc2n(n1)C(c1ccc(Cl)cc1)C=C(c1ccccc1)N2)N1CCOCC1 (stereo not drawn)	EBV gp42 block 77.4, PABP polyA inh active, eIF4H inh 66.2
O=C1NC(=O)/C(=C/c2ccc(-c3cc(C(=O)O)ccc3Cl)o2)S1	PABP polyA inh active, eIF4H inh 92 (no result: EBV gp42 block)
CCC(=O)Nc1ccc2nc3c(=O)[nH]c(=S)[nH]c3nc2c1	PABP polyA inh active, eIF4H inh 112, MEX-5 binding -46 (no result: EBV gp42 block)
Nc1c(C(=O)Nc2nc3ccccc3s2)sc2nc(-c3cccs3)ccc12	MEX-5 binding -46
CCCCN(C=O)c1c(CC)nc2ccc(C(=O)NCCc3ccccn3)cn12	none (no result: EBV gp42 block, PABP polyA inh, eIF4H inh, MEX-5 binding)
Cc1cc2cc(CN(Cc3ccc4c(c3)OCO4)Cc3nnnn3C3CCCC3)c(=O)[nH]c2cc1C	none
Cc1cccc2cc(-c3nc4ccc(C(=O)O)cc4[nH]3)c(=O)oc12	eIF4H inh 64.9 (no result: EBV gp42 block)
C/C=C\C(=O)Nc1cccc(C2=NOC3(C2)C[C@@H](C(N)=O)N(C(=O)C2(C)CC2)C3)c1 (stereo partly drawn)	none
CC1=CC(=C2N=C(c3ccccc3)OC2=O)C=C(C)O1	PABP polyA inh inconclusive, eIF4H inh inconclusive, MEX-5 binding -35
COc1ccccc1C(=O)NCCn1ccc2ccccc21	MLLE-PAM2 inh 43
CC(C)(C)c1nn(-c2ccccc2)c2[nH]c(=O)c(CNCc3ccco3)cc12	MEX-5 binding -27
CCCc1nc2ccc(Br)cn2c1Cc1cccc(Cl)c1	none (no result: EBV gp42 block, PABP polyA inh, eIF4H inh, MEX-5 binding)
N#CC1=C(Nc2ccccc2Cl)SC2(CCCC2)NC1=O	none (no result: EBV gp42 block, PABP polyA inh, eIF4H inh, MEX-5 binding)
COc1ccc(OC)c2c1C(=O)c1ccccc1C2=O	EBV gp42 block active, PABP polyA inh active, MEX-5 binding inconclusive (no result: MLLE-PAM2 inh)
COC(=O)c1cn(CC(=O)N2CCCCCC2)c2ccccc12	none
CCNC(=O)C1(C)CCN(C(=O)c2ccccc2C(F)(F)F)C1 (stereo not drawn)	none (no result: EBV gp42 block, PABP polyA inh, eIF4H inh, MEX-5 binding)
CCN1CCN(Cc2c(O)ccc3c2O/C(=C\c2ccc(C)cc2)C3=O)CC1	eIF4H inh inconclusive, MEX-5 binding -29
CNc1ccc(Br)cc(C(=O)/C=C/c2cccc(OC)c2OC)c1=O	none
CCNC(=S)Nc1ccc2c(c1)c(=O)n(C)n2-c1ccc(C(C)(C)C)cc1	none (no result: EBV gp42 block, PABP polyA inh, eIF4H inh, MEX-5 binding)
CSc1ccc(C2Nc3cccc4cccc(c34)N2)cc1	PABP polyA inh active, eIF4H inh 90 (no result: EBV gp42 block)
COc1ccc(/C=C/c2nc(-c3ccccc3O)n[nH]2)cc1OC	none (no result: MEX-5 binding)
O=C(O)c1ccccc1C(=O)Nc1ccc(-n2nc(C(F)(F)F)cc2C(F)(F)F)cc1	none
CCCCOc1cccc(C2C(C(=O)c3ccc(C)o3)=C(O)C(=O)N2c2nnc(C)s2)c1 (stereo not drawn)	none (no result: EBV gp42 block)
N=c1c2ccccc2nc2n1CCCCC2	none (no result: EBV gp42 block, PABP polyA inh, eIF4H inh, MEX-5 binding)

Compound activity: PubChem, several laboratories
